rTrxR1 inhibitor: qHTS Assay for Inhibitors of Mammalian Selenoprotein Thioredoxin Reductase 1 (TrxR1): qHTS; Thioredoxin reductase 1, cytoplasmic (Rattus norvegicus), O89049; AID 588453, 2011; recombinant rTrxR1, NADPH fluorescence consumption, selenite substrate; Potency, µM (highest dose often 114 µM), usual class: inhibitors; 1% of 390,000 active; note: nearly all actives have a fitted effect of over 65% in size
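Rat TrxR1 (90 nM in the dispensed reagent) was pre-reduced with 400 uM NADPH for 5 min at room temperature, then incubated with compound for 15 min. After 400 uM selenite was added, NADPH fluorescence (Ex 340/Em 450 nm) was followed for 8 min.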
TrxR1 substrate: qHTS Assay for Substrates of Mammalian Selenoprotein Thioredoxin Reductase 1 (TrxR1): qHTS; Potency, µM (series often up to 114 µM); 0.01% of 390,000 active; purified TrxR1 substrate turnover, NADPH consumption readout; note: nearly all actives have a fitted effect of over 50% in size
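Rat TrxR1, dispensed at 90 nM, was prereduced with 400 uM NADPH (final) for 5 min at ~22 deg C, then incubated with compound 15 min before 400 uM selenite. A first-read NADPH fluorescence drop versus no-compound background flagged substrates.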
GLS inhibitor: qHTS for Inhibitors of Glutaminase (GLS); Potency, µM (highest dose often 45.5 µM), actives largely listed as inhibitors; Glutaminase kidney isoform, mitochondrial (Homo sapiens), O94925; GLS enzymatic activity, qHTS titration; 0.21% of 410,000 active
Target sequence (O94925 whole entry, looked up, canonical isoform): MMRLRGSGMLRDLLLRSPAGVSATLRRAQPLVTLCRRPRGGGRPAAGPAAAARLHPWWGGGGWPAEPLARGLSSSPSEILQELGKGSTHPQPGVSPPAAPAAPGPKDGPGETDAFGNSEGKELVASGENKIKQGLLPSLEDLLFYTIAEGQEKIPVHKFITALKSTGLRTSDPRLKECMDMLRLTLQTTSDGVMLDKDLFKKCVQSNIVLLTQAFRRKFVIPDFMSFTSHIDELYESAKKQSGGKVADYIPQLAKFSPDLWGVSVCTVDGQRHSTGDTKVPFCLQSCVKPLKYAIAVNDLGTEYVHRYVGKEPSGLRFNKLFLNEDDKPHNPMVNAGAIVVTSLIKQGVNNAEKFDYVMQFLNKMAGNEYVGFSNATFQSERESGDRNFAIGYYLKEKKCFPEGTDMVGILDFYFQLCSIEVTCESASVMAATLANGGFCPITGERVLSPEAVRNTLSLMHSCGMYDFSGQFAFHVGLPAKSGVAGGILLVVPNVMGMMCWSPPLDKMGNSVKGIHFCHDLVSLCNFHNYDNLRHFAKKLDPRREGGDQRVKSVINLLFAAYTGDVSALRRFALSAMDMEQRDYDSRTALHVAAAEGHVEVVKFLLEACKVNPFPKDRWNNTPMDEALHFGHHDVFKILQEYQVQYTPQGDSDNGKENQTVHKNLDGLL
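Two-point fluorescence kinetic (t0, 30 min RT) for hKGA; glutamate detected via glutamate oxidase–HRP–Amplex Red. Substrate: 1 mM L-glutamine solution; buffer 45 mM KH2PO4, pH 8.2.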
IDH1 R132H inh: qHTS for Inhibitors of mutant isocitrate dehydrogenase 1 (IDH1): qHTS; IDH1-R132H enzyme, NADPH consumption, diaphorase/resazurin fluorescence; 0.093% of 390,000 active; Isocitrate dehydrogenase [NADP] cytoplasmic (Homo sapiens), O75874; Potency, µM (series often up to 76.6 µM), usual class: inhibitors; AID 602179, 2012; note: nearly all actives have a fitted effect of over 65% in size
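IDH1-R132H (0.5 ug/mL) preincubated 30 min with compound, then NADPH (0.016 mM) and alpha-KG (2 mM) added; 80 min at RT, pH 7.5. Remaining NADPH coupled via diaphorase/resazurin to fluorescence (540/590 nm); concentration-response curves normalized to no-enzyme control.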
Hits are given with their value; ! = not active in a repeat; [ ] = another dose, or the depositor's remark. Shown are actives, neighbours in structure and some others; about 1.2% of the full set was active somewhere. Calls come from the whole dose curve; as a rule, active = well fitted curve in the direction sought with a large enough effect; inconclusive = small, poorly fitted or top-dose-only effect, or another doubt; inactive = no such curve, though single readings can be large; an effect the other way counts as inactive or inconclusive.

What do the screens show for `C[n+]1cccc(/C=N/Nc2nc(Cl)c(C#N)c(Cl)c2Cl)c1`?
rTrxR1 inhibitor: 50.1µM; TrxR1 substrate: inactive; GLS inhibitor: inactive; IDH1 R132H inh: inactive

How did CS(=O)(=O)c1ncc(N(Cc2ccco2)Cc2cccs2)c(C(=O)Nc2ccccc2F)n1 do in these assays?
rTrxR1 inhibitor: inactive; TrxR1 substrate: inactive; GLS inhibitor: inactive; IDH1 R132H inh: inactive

Results for CNc1oc(Cc2ccccc2)nc1S(=O)(=O)c1ccc(Cl)cc1 ?
rTrxR1 inhibitor: 11.2µM; TrxR1 substrate: inactive; GLS inhibitor: inactive; IDH1 R132H inh: inactive

What do the screens show for `CC(C)Cn1c(N)c(C(=O)COC(=O)c2cc(-c3ccco3)nc3ccccc23)c(=O)n(C)c1=O`?
rTrxR1 inhibitor: 2.8µM; TrxR1 substrate: inactive; GLS inhibitor: inconclusive; IDH1 R132H inh: inactive

Results for Cc1ccccc1NC(=O)CC1SC(=O)N(c2ccccc2)C1=O (stereo not drawn) ?
rTrxR1 inhibitor: inconclusive; TrxR1 substrate: inactive; GLS inhibitor: inactive; IDH1 R132H inh: inactive

How did CCOC(=O)N1CCN(c2cc(NCCC(=O)O)c3c4c(onc24)-c2ccccc2C3=O)CC1 do in these assays?
rTrxR1 inhibitor: inactive; TrxR1 substrate: inactive; GLS inhibitor: 18µM; IDH1 R132H inh: inactive

How did Cc1cccc(CSc2nc3c(c(-c4cccs4)c2C#N)CN(C)CC3)c1 do in these assays?
rTrxR1 inhibitor: inconclusive; TrxR1 substrate: inactive; GLS inhibitor: inactive; IDH1 R132H inh: inactive

Results for Nc1cc(S(=O)(=O)O)cc([N+](=O)[O-])c1O ?
rTrxR1 inhibitor: inactive; TrxR1 substrate: inactive; GLS inhibitor: inconclusive; IDH1 R132H inh: inactive

Results for CC(=O)Nc1ccc(-c2nc3ccc(NC(C)=O)cc3o2)cc1 ?
rTrxR1 inhibitor: 50µM; TrxR1 substrate: inactive; GLS inhibitor: inactive; IDH1 R132H inh: inactive

How did Cc1nn(C)c(C)c1/C=C(/C(=O)C(C)(C)C)n1cncn1 do in these assays?
rTrxR1 inhibitor: inactive; TrxR1 substrate: inactive; GLS inhibitor: inactive; IDH1 R132H inh: inactive

What do the screens show for `COc1ccc(N2Cc3cccc(C(=O)O)c3C2=O)cc1`?
rTrxR1 inhibitor: inactive; TrxR1 substrate: inactive; GLS inhibitor: 16µM; IDH1 R132H inh: inactive

Results for COc1cccc(/C=C(/C#N)c2nc3ccccc3[nH]2)c1OC(C)C(=O)O (stereo not drawn) ?
rTrxR1 inhibitor: inactive; TrxR1 substrate: inactive; GLS inhibitor: 12.6µM; IDH1 R132H inh: inactive

How did Cc1c2oc3c(C)ccc(C(=O)N[C@@H]4C(=O)N[C@H](C(C)C)C(=O)N5CCC[C@H]5C(=O)N(C)CC(=O)N(C)[C@@H](C(C)C)C(=O)O[C@@H]4C)c3nc-2c(C(=O)N[C@@H]2C(=O)N[C@H](C(C)C)C(=O)N3CCC[C@H]3C(=O)N(C)CC(=O)N(C)[C@@H](C(C)C)C(=O)O[C@@H]2C)c(N)c1=O do in these assays?
GLS inhibitor: inactive

Results for CCOC(=O)/C(=C\c1cccnc1)C(=O)c1cc(C(C)=O)c(Nc2ccccc2)s1 ?
rTrxR1 inhibitor: 3.2µM; TrxR1 substrate: inactive; GLS inhibitor: inactive; IDH1 R132H inh: inconclusive

How did Cc1c(Cl)cnc(NC(=O)COC(=O)/C=C/c2ccco2)c1Cl do in these assays?
rTrxR1 inhibitor: 15.8µM; TrxR1 substrate: inactive; GLS inhibitor: inconclusive; IDH1 R132H inh: inactive

Results for Cc1ccc(CNC(=O)C2CCC(=O)N(Cc3cccc(C(F)(F)F)c3)C2)o1 (stereo not drawn) ?
rTrxR1 inhibitor: 35µM; TrxR1 substrate: inactive; GLS inhibitor: inactive; IDH1 R132H inh: inactive

Results for CCOC(=O)CNC(=O)CSc1nnc(C)c(=O)[nH]1 ?
rTrxR1 inhibitor: inactive; TrxR1 substrate: inactive; GLS inhibitor: inactive; IDH1 R132H inh: inactive

How did C=C1C(=O)OC2C1CCC(C)=C1C(=O)C3OC3(C)C12 (stereo not drawn) do in these assays?
rTrxR1 inhibitor: 8.91µM; TrxR1 substrate: inactive; GLS inhibitor: inactive; IDH1 R132H inh: inactive

What do the screens show for `Cc1ccc(S(=O)(=O)N2C[C@@H]3[C@H]4CC[C@H](C4)[C@@H]3[C@@H](C)[C@H]2c2ccco2)cc1`?
rTrxR1 inhibitor: inactive; TrxR1 substrate: inactive; GLS inhibitor: inactive; IDH1 R132H inh: inactive

Results for O=C(/C=C/c1ccco1)NC1CCCC1 ?
rTrxR1 inhibitor: inactive; TrxR1 substrate: inactive; GLS inhibitor: inactive; IDH1 R132H inh: inactive

What do the screens show for `Cn1c(=O)c2c(nc(OC/C=C/c3ccccc3)n2C)n(C)c1=O`?
rTrxR1 inhibitor: 44.7µM; TrxR1 substrate: inactive; GLS inhibitor: inactive; IDH1 R132H inh: inactive

How did O=C(O)/C(=C\c1ccco1)NC(=O)c1ccccc1 do in these assays?
rTrxR1 inhibitor: inactive; TrxR1 substrate: inactive; GLS inhibitor: inactive; IDH1 R132H inh: inactive

What do the screens show for `COc1cc2c(cc1OC)n(CC(=O)Nc1ccc(C)cc1C)c(=O)n1nc(-c3ccccc3)nc21`?
rTrxR1 inhibitor: inactive; TrxR1 substrate: inactive; GLS inhibitor: inactive; IDH1 R132H inh: inactive

Results for O=C(CCNc1cccc(Cl)c1)c1cccs1 ?
rTrxR1 inhibitor: 10µM; TrxR1 substrate: inactive; GLS inhibitor: inactive; IDH1 R132H inh: inactive

Results for COc1cccc(-c2cc(C(=O)N3CCN(C(=O)c4ccco4)CC3)on2)c1 ?
rTrxR1 inhibitor: 79.4µM; TrxR1 substrate: inactive; GLS inhibitor: inactive; IDH1 R132H inh: inactive

Results for O=C(CSc1nnc(-c2cnccn2)n1Cc1ccco1)c1ccc(Cl)cc1 ?
rTrxR1 inhibitor: 12.6µM; TrxR1 substrate: inactive; GLS inhibitor: inactive; IDH1 R132H inh: inactive

How did O=[n+]1c2c(n([O-])c3cc(F)c(F)cc31)CCCC2 do in these assays?
rTrxR1 inhibitor: 3.5µM; TrxR1 substrate: inactive; GLS inhibitor: inactive; IDH1 R132H inh: inactive

What do the screens show for `O=C(CN(C1CCCCC1)S(=O)(=O)c1ccccc1)NCc1ccco1`?
rTrxR1 inhibitor: 28.2µM; TrxR1 substrate: inactive; GLS inhibitor: inactive; IDH1 R132H inh: inactive

How did COc1cccc(-n2c(SCC(=O)NCCC3=CCCCC3)nc3n[nH]c(C)c3c2=N)c1 do in these assays?
rTrxR1 inhibitor: inactive; TrxR1 substrate: inactive; GLS inhibitor: 20µM; IDH1 R132H inh: inactive

Results for CCOC(=O)N1CCc2c(sc(NCc3cccc(F)c3)c2C(=O)Nc2ccc(OC)cc2OC)C1 ?
rTrxR1 inhibitor: inactive; TrxR1 substrate: inactive; GLS inhibitor: inactive; IDH1 R132H inh: inactive

Results for CCCCN(C(=O)c1cc(-c2ccco2)nc2ccccc12)c1c(N)n(CCC)c(=O)[nH]c1=O ?
rTrxR1 inhibitor: 79µM; TrxR1 substrate: inactive; GLS inhibitor: inconclusive; IDH1 R132H inh: inactive

How did N#Cc1nc(COc2ccccc2Cl)oc1NCc1cccnc1 do in these assays?
rTrxR1 inhibitor: 35.5µM; TrxR1 substrate: inactive; GLS inhibitor: inactive; IDH1 R132H inh: inactive

How did C/C=C/COc1nc2c(c(=O)n(C)c(=O)n2C)n1C do in these assays?
rTrxR1 inhibitor: inactive; TrxR1 substrate: inactive; GLS inhibitor: inconclusive; IDH1 R132H inh: inactive

Results for CCCNC(=O)CCc1cc(C(C)(C)C)c(O)c(C(C)(C)C)c1 ?
rTrxR1 inhibitor: inactive; TrxR1 substrate: inactive; GLS inhibitor: inactive; IDH1 R132H inh: inactive

How did Oc1ccc(NCc2ccc(OCc3ccccc3)cc2)cc1 do in these assays?
rTrxR1 inhibitor: 28µM!; TrxR1 substrate: inactive; GLS inhibitor: 11µM!; IDH1 R132H inh: inactive

Results for Cc1ccc(S(=O)(=O)N2CCN(Cc3noc(CCC(=O)N4CCCCC4)n3)CC2)c(C)c1 ?
rTrxR1 inhibitor: inactive; TrxR1 substrate: inactive; GLS inhibitor: inactive; IDH1 R132H inh: inactive

From PubChem BioAssay
